Source: the supplement of paper PMC6555819

Assays:
Experiment in all cases: PBM binding z-score (relative to random genomic background probes); higher = stronger binding; sequences stand for … in GC…GCGATTGACAGCGTAGAATGAAGG
[1] = test system: FXR:RXRa (NR concentration 270 nM, RXRa partner concentration 90 nM)
How it was run: (§1)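 Binding z-scores were set against random background probes. The data came from custom Agilent 4×180K protein-binding microarrays carrying double-stranded probes with 34-nt variable regions, incubated 1 h with ligand-free nuclear receptor dimers. Partner-specific antibodies detected binding, and scanned fluorescence was regression-normalized.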

[2] = test system: LXRa:RXRa (NR concentration 270 nM, RXRa partner concentration 90 nM)
How it was run: as §1

[3] = test system: LXRa homodimer (NR concentration 270 nM)
How it was run: as §1

[4] = test system: LXRb:RXRa (NR concentration 270 nM, RXRa partner concentration 90 nM)
How it was run: as §1

[5] = test system: LXRb homodimer (NR concentration 270 nM)
How it was run: as §1

[6] = test system: PPARa:RXRa (NR concentration 270 nM, RXRa partner concentration 90 nM)
How it was run: as §1

[7] = test system: PPARg:RXRa (NR concentration 180 nM, RXRa partner concentration 90 nM)
How it was run: as §1

[8] = test system: PPARg:RXRa 270nM:90nM, anti-RXR (NR concentration 270 nM, RXRa partner concentration 90 nM)
How it was run: as §1

[9] = test system: PPARg:RXRa 30nM:10nM, anti-RXR (NR concentration 30 nM, RXRa partner concentration 10 nM)
How it was run: as §1

[10] = test system: PPARg:RXRa 90nM:30nM, anti-RXR (NR concentration 90 nM, RXRa partner concentration 30 nM)
How it was run: as §1

Row | Sequence | PBM binding z-score [1] | PBM binding z-score [2] | PBM binding z-score [3] | PBM binding z-score [4] | PBM binding z-score [5] | PBM binding z-score [6] | PBM binding z-score [7] | PBM binding z-score [8] | PBM binding z-score [9] | PBM binding z-score [10]
1 | ATCTCTAGGTAAAGGTTCAGTGAATCCCGAGGAT | 0.405 | 0.578 | 0.436 | 0.491 | 0.67 | 2.93 | 4.99 | 5.83 | 3.95 | 5.85
2 | AATACAGGGTCATCGGAGGCCAGAGTACGCACAG | 7.32 | 6.52 | 2.37 | 4.98 | 1.28 | 6.1 | 6.72 | 6.12 | 2.64 | 4.8
3 | AGATTGAGGTTATACGTAGATCAGGGAAGAAAGT | 1.82 | 1.79 | 0.26 | 1.37 | 0.202 | 2.91 | 1.21 | 1.56 | 0.644 | 1.05
4 | TAGCCTAGGTCATGGGCCAATATACCACGCGAAC | 4.48 | 3.55 | 0.401 | 2.56 | 0.00748 | 4.3 | 4.22 | 3.93 | 1.34 | 2.91
5 | CAAACTAGGTCACAGAGTTCAAAGTCCGTGCGTA | 6.27 | 6.12 | 7.46 | 4.98 | 0.834 | 6.05 | 9.65 | 7.78 | 6.58 | 8.06
6 | TTACCAAGGTGCAAGGTCGTTGATGCACGCCTTG | 0.786 | 1.16 | 0.129 | 0.668 | -0.474 | 2.06 | 2.28 | 3.87 | 1.91 | 3.42
7 | TCATATAGGTAAATCCTAGGTGAAAGTCCGATCT | 0.916 | 0.69 | -0.094 | 0.537 | -0.0667 | 1.47 | 0.85 | 2.16 | 3.66 | 2.72
8 | AGAACGGGGGCAATGAGTTGATAGCACGGGTGGC | 2.35 | 2.45 | 0.461 | 4.18 | 6.07 | 3.66 | 2.98 | 4.15 | 2.33 | 3.26
9 | GCATATAGGTAATACAAGTTGAAAGTCCGATTGT | 0.281 | 0.793 | -0.112 | 0.0778 | -0.33 | 1 | 1.05 | 0.484 | -0.0817 | 0.166
10 | CAAACTACGTCACGAAAGGTCAAAGTCGAATGAC | 5.17 | 6.32 | 6.22 | 5.7 | 2.44 | 5.11 | 3.01 | 4.1 | 1.58 | 3
11 | CGAAAGAGGGCATGAGTTGATAGCAAATGCCGAT | 0.277 | 0.423 | -0.431 | 0.0383 | -0.529 | 1.7 | 1.14 | 1.19 | 0.0878 | 0.644
12 | CGTCCCAGGTCAAGGTCAGTGAAAGAGACTCGAA | 6.02 | 4.67 | 1.45 | 3.68 | 0.553 | 5 | 4.32 | 4.51 | 1.14 | 3.02
13 | CGAACTAGGTCAAGGACAGCGAATCTCCGCACGC | 3.45 | 2.27 | 0.194 | 1.27 | -0.45 | 4.72 | 7.46 | 6.26 | 3.42 | 5.68
14 | AGAATGAGGTTAAGATAAGGGAAACAGAATACAT | 2.28 | 2.29 | 0.217 | 1.88 | 0.218 | 3.48 | 2.73 | 2.29 | 0.99 | 1.69
15 | TCATATAGGTAATACTGGTGAAAGTCGGCATCTA | 0.82 | 1 | 0.397 | 0.738 | 0.101 | 1.29 | 0.902 | 2.27 | 3.82 | 3.28
16 | ATCTCTAAGTAAAAGTTCAGTGAATCCCGAGGAT | 0.433 | 1.11 | 1.36 | 0.807 | 1.04 | 1.6 | 1.9 | 3.87 | 2.04 | 3.47
17 | CCTAGCAGCCCAGGGTCACTCAAGCATTTCGCTT | 2.06 | 1.93 | -0.213 | 2.17 | -0.762 | 2.99 | 0.0606 | 0.885 | -0.586 | 0.325
18 | TTACCAAGGTGAGCTGAGGTCGTTTATCCAACTC | 2.17 | 1.37 | -0.142 | 0.978 | -0.227 | 1.61 | -0.0022 | 0.829 | -0.0958 | 0.644
19 | CGAACTAGGTCATCCTGGACAGTGAATACATTGA | 4.25 | 2.46 | 0.715 | 2.21 | 0.266 | 4.76 | 7.88 | 6.36 | 3.97 | 5.92
20 | GCTATTAGTTGAAAGGGCCACCGAATGATTCTCG | -0.0568 | 0.0381 | -0.327 | -0.256 | -0.647 | 0.401 | 0.611 | 1.6 | 0.211 | 0.953
21 | GGAACGAGGGCAAAGTTGCTAGCATCTGTCGACG | 0.659 | 0.547 | -0.512 | 0.42 | -0.761 | 2.65 | 3.83 | 5.03 | 2.76 | 5.06
22 | CCTTACGGGTCTCGAGGTTATAGCACGACGAGCG | 0.0293 | 0.421 | -0.197 | 0.31 | -0.922 | 1.15 | 0.785 | 0.313 | -0.359 | -0.392
